Laboratory results from PubChem BioAssay (Tox21).
Inconclusive results are not listed. The source made the active and inactive calls. Unless noted, the call rests on the fitted dose curve; in most records, active means well fitted curve in the direction sought with a large enough effect in the repeat runs; inconclusive means weak or mixed curves; inactive means no such curve, though single readings can be large; an effect the other way counts as inactive or inconclusive.

Legend:
[1] = biological target: Thyrotropin receptor (Homo sapiens) (UniProt P16473); experiment: qHTS assay to identify small molecule antagonists of the thyroid stimulating hormone receptor (TSHR) signaling pathway (AID 1259385; calls by dose curve; further: nearly all actives have a fitted effect of over 20% in size)
Thyrotropin receptor (Homo sapiens), sequence (P16473 whole entry, looked up): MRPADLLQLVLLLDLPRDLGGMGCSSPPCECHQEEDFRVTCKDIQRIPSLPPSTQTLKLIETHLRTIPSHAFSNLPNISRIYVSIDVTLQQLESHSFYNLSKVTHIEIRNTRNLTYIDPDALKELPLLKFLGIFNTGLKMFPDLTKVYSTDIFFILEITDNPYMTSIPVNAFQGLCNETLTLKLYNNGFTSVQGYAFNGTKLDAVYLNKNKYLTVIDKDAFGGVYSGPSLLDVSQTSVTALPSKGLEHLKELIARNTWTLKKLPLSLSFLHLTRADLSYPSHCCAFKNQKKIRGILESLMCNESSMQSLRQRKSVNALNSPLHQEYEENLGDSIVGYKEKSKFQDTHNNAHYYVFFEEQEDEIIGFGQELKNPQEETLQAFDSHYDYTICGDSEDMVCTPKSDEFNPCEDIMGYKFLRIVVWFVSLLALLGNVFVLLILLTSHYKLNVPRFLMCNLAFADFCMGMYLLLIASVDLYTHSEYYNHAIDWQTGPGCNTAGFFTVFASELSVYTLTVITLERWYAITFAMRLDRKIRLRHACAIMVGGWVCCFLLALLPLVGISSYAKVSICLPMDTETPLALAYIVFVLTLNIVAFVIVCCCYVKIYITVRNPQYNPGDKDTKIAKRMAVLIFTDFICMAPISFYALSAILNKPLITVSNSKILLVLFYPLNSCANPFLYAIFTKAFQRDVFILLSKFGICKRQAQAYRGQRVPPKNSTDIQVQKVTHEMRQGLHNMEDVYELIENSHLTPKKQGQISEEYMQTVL
Method in brief: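 TSHR-HEK293 cells were plated and held 18 h at 37C/5% CO2, then given compound plus Ro20-1724 and stimulated with TSH at 1.5 ng/mL final. After 30 min at room temperature, cAMP was detected with cAMP-d2/anti-cAMP-cryptate (1 h) by fluorescence.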

[2] = biological target: Progesterone receptor (Homo sapiens) (UniProt P06401); experiment: qHTS assay to identify small molecule agonists of the progesterone receptor (PR) signaling pathway (AID 1346784; calls by dose curve; further: nearly all actives have a fitted effect of over 30% in size)
Progesterone receptor (Homo sapiens), sequence (P06401 whole entry, looked up): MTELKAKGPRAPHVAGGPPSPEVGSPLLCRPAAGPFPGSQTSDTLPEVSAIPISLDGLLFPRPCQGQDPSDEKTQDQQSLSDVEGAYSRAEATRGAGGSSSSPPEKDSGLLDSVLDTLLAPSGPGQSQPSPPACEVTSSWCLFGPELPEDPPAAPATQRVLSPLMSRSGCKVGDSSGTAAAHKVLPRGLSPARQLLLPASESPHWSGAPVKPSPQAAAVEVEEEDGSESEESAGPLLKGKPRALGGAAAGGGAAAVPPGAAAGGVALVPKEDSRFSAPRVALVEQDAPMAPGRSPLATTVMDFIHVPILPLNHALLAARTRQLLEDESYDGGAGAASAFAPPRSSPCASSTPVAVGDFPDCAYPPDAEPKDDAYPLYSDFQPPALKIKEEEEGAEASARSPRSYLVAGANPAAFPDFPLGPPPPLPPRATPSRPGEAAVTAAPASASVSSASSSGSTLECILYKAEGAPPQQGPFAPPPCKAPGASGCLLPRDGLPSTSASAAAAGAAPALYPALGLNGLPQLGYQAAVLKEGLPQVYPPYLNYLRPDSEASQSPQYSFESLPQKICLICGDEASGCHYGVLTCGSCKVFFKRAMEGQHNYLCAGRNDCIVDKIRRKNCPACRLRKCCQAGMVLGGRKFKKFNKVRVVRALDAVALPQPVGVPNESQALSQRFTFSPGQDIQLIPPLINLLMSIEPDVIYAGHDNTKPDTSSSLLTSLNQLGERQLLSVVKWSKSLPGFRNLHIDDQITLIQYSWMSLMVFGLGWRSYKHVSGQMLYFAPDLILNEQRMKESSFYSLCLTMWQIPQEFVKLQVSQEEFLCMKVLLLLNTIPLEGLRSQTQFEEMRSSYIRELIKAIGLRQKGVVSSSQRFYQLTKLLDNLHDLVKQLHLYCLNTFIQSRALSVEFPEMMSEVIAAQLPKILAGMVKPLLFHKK
Method in brief: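 Fluorescence from LiveBLAzer B/G FRET substrate cleavage (2 hr, RT) reported PR activation in PR-UAS-bla HEK 293T cells treated 16 hr at 37C/5% CO2 with compounds; medium contained 2% charcoal-stripped FBS.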

[3] = biological target: Progesterone receptor (Homo sapiens) (UniProt P06401); experiment: qHTS assay to identify small molecule antagonists of the progesterone receptor (PR) signaling pathway (AID 1346795; active means well fitted inhibition curve with a large enough effect in the signal ratio in the repeat runs, not every such curve was filed as active; the % refers to the signal ratio; further: potency means the concentration at half of the fitted maximal effect)
Method in brief: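 Fluorescence intensity measured 2 hr after adding beta-lactamase FRET substrate to PR-UAS-bla HEK293T cells that had been co-treated 16 hr with compound and 1 nM R5020 (final concentration) in 2% charcoal-stripped FBS.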

[4] = qHTS assay to identify small molecule antagonists of the progesterone receptor (PR) signaling pathway - cell viability counter screen (AID 1346798); further: series mostly up to about 92 µM; nearly all actives have a fitted effect of over 50% in size
Method in brief: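 CellTiter-Glo luminescence; PR-UAS-bla HEK293T, 3,000 cells/well; compound + R5020, 16 hr, 37C/5% CO2; 30 min RT before read.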

[5] = qHTS assay to identify small molecule agonists of the progesterone receptor (PR) signaling pathway - cell viability counter screen (AID 1346799; calls by dose curve; further: nearly all actives have a fitted effect of over 45% in size)
Method in brief: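 In parallel with the beta-lactamase readout, cytotoxicity toward PR-UAS-bla HEK293T cells was measured by CellTiter-Glo luminescence following 16 hr compound incubation in 2% charcoal-stripped FBS medium.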

[6] = qHTS assay to identify small molecule antagonists of the TGF-beta/Smad signaling pathway - cell viability counter screen (AID 1346824); further: nearly all actives have a fitted effect of over 50% in size
Method in brief: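 SBE-bla HEK 293T cells were plated overnight at 37 C, then given compounds in DMSO plus TGF-beta1 (added as 0.25 ng/mL solution) for 5 hr. After the bla read, CellTiter-Glo was added to the same wells and luminescence read after 30 min at room temperature.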

[7] = qHTS assay to identify small molecule agonists of the TGF-beta/Smad signaling pathway - cell viability counter screen (AID 1346829); further: top concentration of the series differs between compounds; nearly all actives have a fitted effect of over 45% in size
Method in brief: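 Same-well cytotoxicity: CellTiter-Glo added after the 2 hr room-temperature beta-lactamase substrate step, luminescence measured 30 min later; cells had 5 hr of compound at 37 C.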

[8] = qHTS assay to identify small molecule agonists of the TGF-beta/Smad signaling pathway (AID 1346859; active means well fitted activation curve with a large enough effect in the signal ratio in the repeat runs, not every such curve was filed as active; the % refers to the signal ratio; further: series mostly up to about 77 µM)
Method in brief: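 After overnight seeding, SBE-bla HEK 293T cells are dosed with compounds in DMSO and kept 5 hr at 37 C, 5% CO2. LiveBLAzer-type FRET substrate is then applied for 2 hr at room temperature.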

[9] = biological target: Thyrotropin-releasing hormone receptor (Homo sapiens) (UniProt P34981); experiment: qHTS assay to identify small molecule antagonists of the thyrotropin-releasing hormone receptor (TRHR) signaling pathway (AID 1346877; active means well fitted inhibition curve with a large enough effect in the repeat runs, not every such curve was filed as active; further: series mostly up to about 51 µM)
Thyrotropin-releasing hormone receptor (Homo sapiens), sequence (P34981 whole entry, looked up): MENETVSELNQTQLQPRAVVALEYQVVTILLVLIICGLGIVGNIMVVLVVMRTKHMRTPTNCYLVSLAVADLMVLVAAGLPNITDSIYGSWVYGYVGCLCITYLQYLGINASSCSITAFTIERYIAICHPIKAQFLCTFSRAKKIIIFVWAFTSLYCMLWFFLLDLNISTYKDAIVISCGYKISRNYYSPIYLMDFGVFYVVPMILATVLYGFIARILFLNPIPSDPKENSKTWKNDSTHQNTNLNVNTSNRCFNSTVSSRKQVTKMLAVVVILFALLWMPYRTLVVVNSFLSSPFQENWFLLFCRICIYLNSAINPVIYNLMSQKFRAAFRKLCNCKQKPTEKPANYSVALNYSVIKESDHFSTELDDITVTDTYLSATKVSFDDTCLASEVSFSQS
Method in brief: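 Following an 18 h incubation at 37 °C and a 2 h calcium dye load, TRHR-HEK293 cells were exposed to compound (5 min, room temperature) and challenged with TRH, 1 nM final.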

[10] = biological target: Thyrotropin-releasing hormone receptor (Homo sapiens) (UniProt P34981); experiment: qHTS assay to identify small molecule agonists of the thyrotropin-releasing hormone receptor (TRHR) signaling pathway (AID 1346891; calls by dose curve;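 further: HEK293 cells expressing TRHR with calcium dye readout; series mostly up to about 58 µM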)
Method in brief: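 Compounds were tested as agonists at 15 concentrations, in triplicate, on TRHR-Hek293 cells; calcium-sensitive dye fluorescence was recorded for 3 min following addition.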

[11] = Caspase-3/7 induction in HepG2 cells by small molecules, qHTS assay (AID 1346978); further: nearly all actives have a fitted effect of over 15% in size
Method in brief: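 Wild-type HepG2 cells (2,000/well) were settled 5 h at 37 C, 5% CO2, then exposed to compounds in DMSO for 17 h. Caspase-3/7 activity was read by luminescence 30 min after adding Caspase-Glo 3/7 reagent at room temperature.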

[12] = Caspase-3/7 induction in CHO-K1 cells by small molecules, qHTS cell viability counter screen (AID 1346979); further: nearly all actives have a fitted effect of over 35% in size; further: potency means the concentration at half of the fitted maximal effect
Method in brief: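 Viability readout by fluorescence (CellTiter-Fluor) on wild-type CHO-K1 cells exposed for 16hr at 37C and 5% CO2 to compounds delivered in DMSO; reagent incubated 1hr before reading.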

[13] = Caspase-3/7 induction in CHO-K1 cells by small molecules, qHTS assay (AID 1346980); further: nearly all actives have a fitted effect of over 15% in size
Method in brief: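 Wild-type cells were seeded at 1,500 per well and settled 5 hr at 37 C, 5% CO2, then exposed to DMSO-dissolved compounds for 17 hr. Caspase-Glo 3/7 reagent was added, and luminescence was read after 30min at room temperature.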

[14] = Caspase-3/7 induction in HepG2 cells by small molecules, qHTS cell viability counter screen (AID 1346981); further: series mostly up to about 92 µM; nearly all actives have a fitted effect of over 30% in size
Method in brief: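 Viability determined by CellTiter-Fluor fluorescence in HepG2 wells also used for the luminescent Caspase-Glo 3/7 read. Compounds were present for 16 hr at 37 C, 5% CO2 before reagent addition.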

[15] = biological target: Nuclear receptor subfamily 1 group I member 2 (Homo sapiens) (UniProt O75469); experiment: Human pregnane X receptor (PXR) small molecule agonists, qHTS assay (AID 1346982); further: nearly all actives have a fitted effect of over 35% in size; further: potency means the concentration at half of the fitted maximal effect
Nuclear receptor subfamily 1 group I member 2 (Homo sapiens), sequence (O75469 whole entry, looked up): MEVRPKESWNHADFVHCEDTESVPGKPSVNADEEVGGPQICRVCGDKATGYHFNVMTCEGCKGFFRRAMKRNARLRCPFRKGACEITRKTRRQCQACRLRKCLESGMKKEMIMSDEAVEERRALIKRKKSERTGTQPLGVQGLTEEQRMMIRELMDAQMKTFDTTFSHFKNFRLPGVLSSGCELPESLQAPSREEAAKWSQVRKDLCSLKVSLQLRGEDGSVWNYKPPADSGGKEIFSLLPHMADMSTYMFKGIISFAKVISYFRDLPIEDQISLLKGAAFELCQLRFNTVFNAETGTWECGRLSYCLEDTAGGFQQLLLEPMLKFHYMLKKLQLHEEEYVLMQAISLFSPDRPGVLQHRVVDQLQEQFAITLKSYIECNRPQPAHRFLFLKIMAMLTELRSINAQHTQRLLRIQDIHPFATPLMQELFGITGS
Method in brief: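 Compound-induced hPXR transactivation of a CYP3A4 luciferase reporter was scored in HepG2 PXR-Luc cells over 24 hr at 37 C, 5% CO2, by luminescence.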

[16] = Human pregnane X receptor (PXR) small molecule agonists, qHTS cell viability counter screen (AID 1346977); further: nearly all actives have a fitted effect of over 50% in size
Method in brief: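 Viability counter screen: CellTiter-Fluor signal in PXR-Luc HepG2 cells, 24hr compound exposure, 37C, 5% CO2.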

[17] = biological target: Nuclear receptor subfamily 1 group I member 2 (Rattus norvegicus) (UniProt Q9R1A7); experiment: Rat pregnane X receptor (rPXR) activation by small molecules, qHTS assay (AID 1346983); details: rPXR luciferase reporter cells, One-Glo luminescence, 24 h; max activation: stronger effect = higher value; further: nearly all actives have a fitted effect of over 20% in size
Nuclear receptor subfamily 1 group I member 2 (Rattus norvegicus), sequence (Q9R1A7 whole entry, looked up): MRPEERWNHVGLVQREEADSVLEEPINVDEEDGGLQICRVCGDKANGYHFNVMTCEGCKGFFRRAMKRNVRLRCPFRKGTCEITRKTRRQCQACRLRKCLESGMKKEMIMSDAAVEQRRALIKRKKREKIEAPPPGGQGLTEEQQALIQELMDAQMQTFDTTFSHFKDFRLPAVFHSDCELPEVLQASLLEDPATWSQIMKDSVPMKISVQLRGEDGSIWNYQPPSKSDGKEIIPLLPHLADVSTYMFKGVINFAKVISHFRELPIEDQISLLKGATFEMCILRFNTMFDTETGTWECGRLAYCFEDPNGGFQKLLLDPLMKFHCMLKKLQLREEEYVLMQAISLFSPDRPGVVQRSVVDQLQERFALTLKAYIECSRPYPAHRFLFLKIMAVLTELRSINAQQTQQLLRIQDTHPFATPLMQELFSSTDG
Method in brief: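 Cell-based rPXR luciferase reporter assay, 2,000 cells per well, rested 5hr at 37 C before compound addition in DMSO, then 24 hr at 37 C. One-Glo reagent was added and luminescence read after 30 min at room temperature.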

[18] = qHTS assay to identify small molecule agonists of the estrogen receptor alpha (ER-alpha) signaling pathway in the presence of an antagonist - cell viability counter screen (AID 1259386);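 further: series mostly up to about 92 µM; cells exposed to compounds for 22 h at 37 °C before the viability read; nearly all actives have a fitted effect of over 30% in size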
Method in brief: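 Viability counter screen using VM7Luc4E2 (full-length ER-alpha, four ERE-luciferase). The cells were treated with compounds alongside ICI-182,780 10.0nM for 22hr, and live-cell protease fluorescence was quantified with CellTiter-Fluor.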
On the % scale 0 is the no-effect control and ±100 the full control effect.

CCC(Cl)CCl (stereo not drawn)
inactive: Potency [1] | Potency [2] | Potency [3] | Potency [4] | Potency [5] | Potency [6] | Potency [7] | outcome [8] | Potency [9] | Potency [10] | Potency [11] | Potency [12] | Potency [13] | Potency [14] | Potency [15]

N#C/C(N)=C(/N)C#N
inactive: Potency [1] | Potency [2] | Potency [4] | Potency [5] | Potency [6] | Potency [7] | outcome [8] | Potency [9] | Potency [10] | Potency [16] | Potency [13] | Potency [15]

C=CCOC(C)=O
active: Potency [3] 1.91 µM
inactive: Potency [1] | Potency [2] | Potency [4] | Potency [5] | Potency [6] | Potency [7] | outcome [8] | Potency [9] | Potency [10] | Potency [16] | Potency [11] | Potency [12] | Potency [13] | Potency [14] | Potency [15]

CC(C)N(CCC(C(N)=O)(c1ccccc1)c1ccccn1)C(C)C (stereo not drawn)
inactive: Potency [1] | Potency [2] | Potency [3] | Potency [4] | Potency [5] | Potency [6] | Potency [7] | outcome [8] | Potency [16] | Potency [12] | Potency [13] | Potency [14] | max activation [17] -7.32%

O=C(Nc1ccccc1)Nc1cnns1
inactive: Potency [1] | Potency [18] | Potency [6] | Potency [7] | outcome [8] | Potency [9] | Potency [10] | Potency [13] | Potency [14]
active: Potency [12] 54.4 µM

Brc1ccc(Oc2ccccc2)cc1
inactive: Potency [1] | Potency [2] | Potency [3] | Potency [5] | Potency [6] | Potency [7] | outcome [8] | Potency [9] | Potency [10] | Potency [16] | Potency [12] | Potency [13] | Potency [14] | Potency [15]

CCOP(=S)(OCC)SCSCC
inactive: Potency [1] | Potency [2] | Potency [4] | Potency [5] | Potency [6] | Potency [7] | outcome [8] | Potency [9] | Potency [10] | Potency [16] | Potency [11] | Potency [12] | Potency [13] | Potency [15]

Cn1cc[n+](C)c1 (tested in a mixture with another compound)
inactive: Potency [1] | Potency [2] | Potency [3] | Potency [4] | Potency [5] | Potency [6] | Potency [7] | outcome [8] | Potency [9] | Potency [10] | Potency [16] | Potency [11] | Potency [12] | Potency [13] | Potency [14] | Potency [15]

C=CC(=O)OCCCCO
inactive: Potency [1] | Potency [2] | Potency [3] | Potency [4] | Potency [5] | Potency [6] | Potency [7] | Potency [9] | Potency [10] | Potency [16] | Potency [11] | Potency [13] | Potency [15]
active: Potency [12] 54.5 µM

COc1nn(C(=O)NS(=O)(=O)c2ccccc2OC(F)(F)F)c(=O)n1C
inactive: Potency [1] | Potency [18] | Potency [4] | Potency [5] | Potency [6] | Potency [7] | outcome [8] | Potency [9] | Potency [10] | Potency [13] | Potency [14] | Potency [15]

O=C(CBr)c1ccccc1
inactive: Potency [1] | Potency [2] | Potency [3] | Potency [4] | Potency [5] | Potency [6] | Potency [7] | outcome [8] | Potency [9] | Potency [10] | Potency [16] | Potency [11] | Potency [14] | Potency [15]

ClCCCCBr
inactive: Potency [1] | Potency [2] | Potency [3] | Potency [4] | Potency [6] | Potency [7] | outcome [8] | Potency [9] | Potency [10] | Potency [16] | Potency [11] | Potency [12] | Potency [13] | Potency [14] | Potency [15]

CCCCC(CC)COP(=O)(Oc1ccccc1)Oc1ccccc1 (stereo not drawn)
inactive: Potency [1] | Potency [2] | Potency [4] | Potency [5] | Potency [6] | Potency [7] | outcome [8] | Potency [9] | Potency [10] | Potency [12] | Potency [13]
active: Potency [15] 7.7 µM

CCOc1ccc(C(C)(C)COCc2cccc(Oc3ccccc3)c2)cc1
inactive: Potency [1] | Potency [2] | Potency [3] | Potency [6] | Potency [7] | outcome [8] | Potency [9] | Potency [10] | Potency [16] | Potency [11] | Potency [12] | Potency [13]

O=C(NC(=O)c1c(F)cccc1F)Nc1cc(Cl)c(Oc2ncc(C(F)(F)F)cc2Cl)c(Cl)c1
active: Potency [12] 52.2 µM | Potency [15] 8.27 µM
inactive: Potency [1] | Potency [2] | Potency [4] | Potency [5] | Potency [6] | Potency [7] | Potency [9] | Potency [10] | Potency [16] | Potency [14]

CC1CC(CC2CCC(N)C(C)C2)CCC1N (stereo not drawn)
inactive: Potency [1] | Potency [2] | Potency [3] | Potency [6] | Potency [7] | outcome [8] | Potency [9] | Potency [10] | Potency [11] | Potency [13] | Potency [14] | Potency [15]
